From PubChem BioAssay (EPA / NIEHS)
Several values for one entry are separate records, joined by “and”; a condition that tells them apart may be missing. Identical values can stand only once. Results filed as inconclusive are left out. A structure can be active in one record and inactive in another. Activity calls are given as the source filed them. The calls were made as follows, unless noted: active = hit-call score of the fitted dose curve at least 0.9, where 1 is the maximum; inconclusive = response in the unintended direction; inactive = score below 0.9.

How the values were obtained:
[1] = BSK_4H_Eotaxin3: BioMAP Diversity Plus: 4H Assay for Eotaxin 3 Biomarker Activity (AID 2283000; active = hit-call score of the fitted dose curve at least 0.9, where 1 is the maximum; inactive = score below 0.9;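 also: CCL26 protein level quantified by ELISA in parallel with SRB cytotoxicity check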); conditions: primary human endothelial cells (HUVEC); actives raise or lower the signal
Outline: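 HUVEC, 24 h post-dose, ELISA for Eotaxin-3/CCL26. Gain or loss of signal fitted bidirectionally vs DMSO baseline.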

[2] = read-out: Intercellular Adhesion Molecule 1 (ICAM1), ICAM1 (gene 3383); assay: BSK_3C_ICAM1: BioMAP Diversity Plus: 3C Assay for Intercellular Adhesion Molecule 1 (ICAM1) Biomarker Activity (AID 2283003; active = hit-call score of the fitted dose curve at least 0.9, where 1 is the maximum; inactive = score below 0.9); conditions: primary human endothelial cells (HUVEC); actives raise or lower the signal
Outline: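 Chemicals are dosed onto primary human umbilical vein endothelium (3C system). After 24 h, ICAM-1 is measured by ELISA, and responses are fitted bidirectionally relative to DMSO.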

[3] = BSK_3C_Proliferation: Cell Proliferation Assessment in the BioMAP Diversity Plus: 3C Assay (AID 2283006; active = hit-call score of the fitted dose curve at least 0.9, where 1 is the maximum; inactive = score below 0.9;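 as to AC50: potency may reflect either rise or fall in cell number versus DMSO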); conditions: primary human endothelial cells (HUVEC)
Outline: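 Cells (human umbilical vein endothelial, sub-confluent) receive test chemical; after 48 h they are fixed in 10% trichloroacetic acid, stained with 0.1% SRB and read at 560 nm. Activity is referenced to DMSO, fitting increases and decreases.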

[4] = read-out: E-selectin (Homo sapiens) (UniProt P16581); assay: BSK_3C_Eselectin: BioMAP Diversity Plus: 3C Assay for Eselectin Biomarker Activity (AID 2283015; active = hit-call score of the fitted dose curve at least 0.9, where 1 is the maximum; inactive = score below 0.9); conditions: primary human endothelial cells (HUVEC); actives raise or lower the signal
Outline: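 Primary human umbilical vein endothelial cells (3C system) were dosed with chemical and cell-surface E-selectin measured by ELISA 24 h later. Bidirectional curve fitting used DMSO as negative control and baseline.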

[5] = read-out: Interleukin-1 alpha (IL1a), IL1A (gene 3552); assay: BSK_BE3C_IL1a: BioMAP Diversity Plus: BE3C Assay for Interleukin-1 alpha (IL1a) Biomarker Activity (AID 2283016; active = hit-call score of the fitted dose curve at least 0.9, where 1 is the maximum; inactive = score below 0.9); conditions: primary human bronchial epithelial cells; actives raise or lower the signal
Outline: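 Signal from IL-1a ELISA, taken 24 h after chemical dosing of human bronchial epithelial cells, is compared with DMSO as baseline using bidirectional curve fitting.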

[6] = read-out: Monocyte Chemoattractant Protein-1 (MCP1), CCL2 (gene 6347); assay: BSK_3C_MCP1: BioMAP Diversity Plus: 3C Assay for Monocyte Chemoattractant Protein-1 (MCP1) Biomarker Activity (AID 2283017; active = hit-call score of the fitted dose curve at least 0.9, where 1 is the maximum; inactive = score below 0.9); conditions: primary human endothelial cells (HUVEC); actives raise or lower the signal
Outline: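 Primary human umbilical vein endothelial cells (3C system) were exposed to test chemical for 24 h, after which MCP-1 was quantified by ELISA. Activity was fitted bidirectionally against DMSO as negative control and baseline.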

[7] = read-out: Monocyte Chemoattractant Protein-1 (MCP1), CCL2 (gene 6347); assay: BSK_4H_MCP1: BioMAP Diversity Plus: 4H Assay for Monocyte Chemoattractant Protein-1 (MCP1) Biomarker Activity (AID 2283018; active = hit-call score of the fitted dose curve at least 0.9, where 1 is the maximum; inactive = score below 0.9); conditions: primary human endothelial cells (HUVEC); actives raise or lower the signal
Outline: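 Endothelial cells from umbilical vein were treated with test chemical, then after 24 h MCP-1 levels were quantified by ELISA; endpoint values came from bidirectional fitting with DMSO as baseline of activity.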

[8] = read-out: Human Leukocyte Antigen - DR isotype (HLADR), HLA-DRA (gene 3122); assay: BSK_3C_HLADR: BioMAP Diversity Plus: 3C Assay for Human Leukocyte Antigen - DR isotype (HLADR) Biomarker Activity (AID 2283019; active = hit-call score of the fitted dose curve at least 0.9, where 1 is the maximum; inactive = score below 0.9); conditions: primary human endothelial cells (HUVEC); actives raise or lower the signal
Outline: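 Primary human umbilical vein endothelial cells (3C system) were dosed with compound and cell-surface HLA-DR was quantified by ELISA at 24 h. Activity was fitted bidirectionally against DMSO as negative control and baseline.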

[9] = target: human Peroxisome Proliferator-activated Receptor alpha (PPARa), PPARA (gene 5465) (UniProt Q07869); assay: ATG_PPARa_TRANS: Attagene TRANS-FACTORIAL HepG2 Assay for human Peroxisome Proliferator-activated Receptor alpha (PPARa) (AID 2283001)
Outline: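 Cells (HepG2) are transfected with multiple reporter transcription units, exposed to chemical for 24 h, then total RNA is reverse-transcribed and amplified. Labelled products are quantified by capillary electrophoresis; induction is referenced to DMSO.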

[10] = target: human Peroxisome Proliferator-activated Receptor delta (PPARd), PPARD (gene 5467) (UniProt Q03181); assay: ATG_PPARd_TRANS: Attagene TRANS-FACTORIAL HepG2 Assay for human Peroxisome Proliferator-activated Receptor delta (PPARd) (AID 2283002)
human Peroxisome Proliferator-activated Receptor delta (PPARd), PPARD (gene 5467), sequence (Q03181 whole entry, looked up, the tested form may be a part): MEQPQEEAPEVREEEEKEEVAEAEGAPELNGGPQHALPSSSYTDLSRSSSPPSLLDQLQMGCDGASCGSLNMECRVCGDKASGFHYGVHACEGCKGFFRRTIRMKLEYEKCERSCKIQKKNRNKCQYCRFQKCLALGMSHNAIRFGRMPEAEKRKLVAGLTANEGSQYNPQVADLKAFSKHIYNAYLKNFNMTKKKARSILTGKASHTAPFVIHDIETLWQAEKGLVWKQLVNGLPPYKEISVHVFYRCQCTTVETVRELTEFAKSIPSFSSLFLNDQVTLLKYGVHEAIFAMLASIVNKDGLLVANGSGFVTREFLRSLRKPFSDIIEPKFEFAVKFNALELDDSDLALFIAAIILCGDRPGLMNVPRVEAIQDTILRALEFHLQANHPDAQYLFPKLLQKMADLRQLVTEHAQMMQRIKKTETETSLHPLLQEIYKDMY
Outline: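 HepG2 cells transiently transfected with multiplexed GAL4-UAS reporter units and exogenous chimeric NR-Gal4 proteins; 24 h compound exposure. Reporter mRNA measured by RT-PCR, 6-FAM labelling, HpaI digestion and capillary electrophoresis; gain of signal versus DMSO.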

[11] = target: Peroxisome proliferator-activated receptor gamma (Homo sapiens) (UniProt P37231); assay: ATG_PPARg_TRANS: Attagene TRANS-FACTORIAL HepG2 Assay for human Peroxisome Proliferator-activated Receptor-gamma (PPARg) (AID 2283007)
Peroxisome proliferator-activated receptor gamma (Homo sapiens), sequence (P37231 whole entry, looked up, the tested form may be a part): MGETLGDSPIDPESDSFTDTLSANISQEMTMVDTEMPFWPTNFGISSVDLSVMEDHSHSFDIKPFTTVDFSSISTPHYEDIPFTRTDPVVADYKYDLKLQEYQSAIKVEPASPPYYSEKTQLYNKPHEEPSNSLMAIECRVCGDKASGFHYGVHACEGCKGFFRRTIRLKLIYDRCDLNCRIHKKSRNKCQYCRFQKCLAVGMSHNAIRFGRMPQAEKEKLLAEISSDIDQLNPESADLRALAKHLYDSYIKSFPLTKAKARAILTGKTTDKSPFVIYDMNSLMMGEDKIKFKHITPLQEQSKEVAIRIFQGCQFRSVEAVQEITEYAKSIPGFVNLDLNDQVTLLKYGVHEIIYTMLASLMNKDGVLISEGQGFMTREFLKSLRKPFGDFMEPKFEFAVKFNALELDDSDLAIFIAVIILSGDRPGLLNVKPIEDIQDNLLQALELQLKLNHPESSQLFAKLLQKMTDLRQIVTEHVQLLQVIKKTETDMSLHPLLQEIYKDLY
Outline: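 HepG2 cells transiently transfected with multiplexed GAL4-UAS reporter units and exogenous chimeric NR-Gal4 proteins; reporter mRNA quantified after 24 h compound exposure by RT-PCR, fluorescent labelling, HpaI digestion and capillary electrophoresis; gain-of-signal fitted versus DMSO baseline.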

[12] = target: Nuclear receptor subfamily 1 group I member 2 (Homo sapiens) (UniProt O75469); assay: ATG_PXR_TRANS: Attagene TRANS-FACTORIAL HepG2 Assay for human Pregnane X Receptor (PXR) (AID 2283008)
Nuclear receptor subfamily 1 group I member 2 (Homo sapiens), sequence (O75469 whole entry, looked up, the tested form may be a part): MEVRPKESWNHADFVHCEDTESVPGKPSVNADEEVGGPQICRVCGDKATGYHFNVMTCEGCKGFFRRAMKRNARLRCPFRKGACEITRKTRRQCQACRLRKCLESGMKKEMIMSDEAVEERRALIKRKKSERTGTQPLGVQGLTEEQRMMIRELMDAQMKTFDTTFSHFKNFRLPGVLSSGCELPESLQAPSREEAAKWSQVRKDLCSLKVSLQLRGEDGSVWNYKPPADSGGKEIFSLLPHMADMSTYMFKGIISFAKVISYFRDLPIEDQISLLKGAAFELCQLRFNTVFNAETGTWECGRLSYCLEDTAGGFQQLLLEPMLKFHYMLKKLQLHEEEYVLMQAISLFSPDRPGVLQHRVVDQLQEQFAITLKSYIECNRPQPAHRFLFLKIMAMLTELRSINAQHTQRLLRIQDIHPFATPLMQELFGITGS
Outline: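 Transactivation by exogenous PXR–GAL4 fusion measured as reporter transcript induction after 24 h compound treatment of transfected human HepG2 cells. Read-out via RT-PCR and capillary electrophoresis of labelled fragments, fitted upward relative to DMSO.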

[13] = target: human Retinoic Acid Receptor gamma (RARg), RARG (gene 5916) (UniProt P13631); assay: ATG_RARg_TRANS: Attagene TRANS-FACTORIAL HepG2 Assay for human Retinoic Acid Receptor gamma (RARg) (AID 2283009)
Outline: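 TRANS format measured activity of exogenous NR-GAL4 fusion (RARg) in transfected HepG2 liver cells after 24 h dosing. Induced reporter RNA was detected by RT-PCR/capillary electrophoresis fluorescence, analysed in the positive direction against DMSO.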

[14] = target: human RAR-related Orphan Receptor beta (RORb), RORB (gene 6096) (UniProt Q92753); assay: ATG_RORb_TRANS: Attagene TRANS-FACTORIAL HepG2 Assay for human RAR-related Orphan Receptor beta (RORb) (AID 2283010)
human RAR-related Orphan Receptor beta (RORb), RORB (gene 6096), sequence (Q92753 whole entry, looked up, the tested form may be a part): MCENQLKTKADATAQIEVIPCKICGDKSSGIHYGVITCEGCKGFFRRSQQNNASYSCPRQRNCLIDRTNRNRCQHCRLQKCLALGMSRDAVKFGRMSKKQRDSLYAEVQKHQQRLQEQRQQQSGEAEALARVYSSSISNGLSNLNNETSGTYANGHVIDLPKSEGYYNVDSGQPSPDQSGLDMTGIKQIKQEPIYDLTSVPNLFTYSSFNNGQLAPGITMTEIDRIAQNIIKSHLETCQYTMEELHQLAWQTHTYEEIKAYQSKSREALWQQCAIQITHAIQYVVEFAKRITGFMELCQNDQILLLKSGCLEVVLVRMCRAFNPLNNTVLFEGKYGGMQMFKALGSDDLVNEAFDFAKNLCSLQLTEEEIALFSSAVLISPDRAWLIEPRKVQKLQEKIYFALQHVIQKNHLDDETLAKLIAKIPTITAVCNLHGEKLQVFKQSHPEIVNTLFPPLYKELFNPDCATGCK
Outline: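 Transfect HepG2 with multiple GAL4-UAS reporter transcription units; dose chemicals for 24 h; isolate RNA, reverse-transcribe and PCR-amplify reporter sequences; label, digest and resolve fragments by capillary electrophoresis; fit increases relative to DMSO.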

[15] = target: human RAR-related Orphan Receptor gamma (RORg), RORC (gene 6097) (UniProt P51449); assay: ATG_RORg_TRANS: Attagene TRANS-FACTORIAL HepG2 Assay for human RAR-related Orphan Receptor gamma (RORg) (AID 2283011)
human RAR-related Orphan Receptor gamma (RORg), RORC (gene 6097), sequence (P51449 whole entry, looked up, the tested form may be a part): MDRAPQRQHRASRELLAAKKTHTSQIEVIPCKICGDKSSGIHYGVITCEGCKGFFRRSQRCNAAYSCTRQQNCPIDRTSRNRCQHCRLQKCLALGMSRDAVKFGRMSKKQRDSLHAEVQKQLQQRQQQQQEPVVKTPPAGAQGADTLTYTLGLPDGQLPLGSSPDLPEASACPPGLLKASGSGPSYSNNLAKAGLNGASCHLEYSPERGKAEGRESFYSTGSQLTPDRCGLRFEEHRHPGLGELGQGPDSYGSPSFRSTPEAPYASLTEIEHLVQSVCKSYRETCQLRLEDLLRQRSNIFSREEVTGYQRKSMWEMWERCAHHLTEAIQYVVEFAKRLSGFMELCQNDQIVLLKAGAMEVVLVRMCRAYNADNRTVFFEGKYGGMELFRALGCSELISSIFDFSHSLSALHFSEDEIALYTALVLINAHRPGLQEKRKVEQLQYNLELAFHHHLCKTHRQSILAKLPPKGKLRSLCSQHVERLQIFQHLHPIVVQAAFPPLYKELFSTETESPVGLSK
Outline: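 Readout: reporter transcript induction (RT-PCR, fluorescent primer extension, capillary electrophoresis) after 24 h compound exposure of transiently transfected HepG2 cells carrying a RORg-Gal4 chimera and GAL4-UAS reporters; DMSO served as baseline, with increasing signal fitted.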

[16] = target: Retinoic acid receptor RXR-alpha (Homo sapiens) (UniProt P19793); assay: ATG_RXRa_TRANS: Attagene TRANS-FACTORIAL HepG2 Assay for human Retinoid X Receptor alpha (RXRa) (AID 2283012)
Retinoic acid receptor RXR-alpha (Homo sapiens), sequence (P19793 whole entry, looked up, the tested form may be a part): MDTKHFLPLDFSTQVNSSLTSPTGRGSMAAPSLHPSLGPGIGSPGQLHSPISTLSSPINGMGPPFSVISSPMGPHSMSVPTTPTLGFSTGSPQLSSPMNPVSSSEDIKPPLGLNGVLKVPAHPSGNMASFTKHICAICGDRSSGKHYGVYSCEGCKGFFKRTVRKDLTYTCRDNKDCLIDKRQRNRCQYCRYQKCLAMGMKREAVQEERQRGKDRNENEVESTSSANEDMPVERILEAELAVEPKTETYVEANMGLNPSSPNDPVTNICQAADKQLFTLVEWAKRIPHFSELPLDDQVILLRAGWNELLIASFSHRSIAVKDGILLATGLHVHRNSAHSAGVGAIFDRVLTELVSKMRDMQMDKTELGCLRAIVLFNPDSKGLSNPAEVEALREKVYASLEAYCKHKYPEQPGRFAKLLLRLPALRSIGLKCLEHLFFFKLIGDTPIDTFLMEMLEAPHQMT
Outline: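 Measures exogenous chimeric NR-GAL4 activity in transfected HepG2 liver cells after 24 h of dosing. Induced reporter mRNA was detected by RT-PCR with capillary electrophoresis, and gain of signal was analysed against DMSO.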

[17] = target: human Retinoid X Receptor beta (RXRb), RXRB (gene 6257) (UniProt P28702); assay: ATG_RXRb_TRANS: Attagene TRANS-FACTORIAL HepG2 Assay for human Retinoid X Receptor beta (RXRb) (AID 2283013)
human Retinoid X Receptor beta (RXRb), RXRB (gene 6257), sequence (P28702 whole entry, looked up, the tested form may be a part): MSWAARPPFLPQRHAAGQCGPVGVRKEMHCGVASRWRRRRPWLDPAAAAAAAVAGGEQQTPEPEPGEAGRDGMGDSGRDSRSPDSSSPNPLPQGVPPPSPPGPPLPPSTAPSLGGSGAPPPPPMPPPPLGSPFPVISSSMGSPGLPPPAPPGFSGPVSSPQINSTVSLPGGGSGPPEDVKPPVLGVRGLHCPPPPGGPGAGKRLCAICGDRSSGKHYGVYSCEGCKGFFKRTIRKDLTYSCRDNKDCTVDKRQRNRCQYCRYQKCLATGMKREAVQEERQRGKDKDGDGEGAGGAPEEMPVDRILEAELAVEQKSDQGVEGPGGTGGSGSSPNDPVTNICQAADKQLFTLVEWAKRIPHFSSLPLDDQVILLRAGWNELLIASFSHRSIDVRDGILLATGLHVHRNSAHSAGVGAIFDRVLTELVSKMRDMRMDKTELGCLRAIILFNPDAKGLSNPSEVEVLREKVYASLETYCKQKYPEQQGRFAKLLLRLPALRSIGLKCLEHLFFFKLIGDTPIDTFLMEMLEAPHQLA
Outline: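 Chimeric receptor-Gal4 activity was assessed in transiently transfected human HepG2 cells after 24 h exposure. Transcripts from GAL4-UAS reporters were quantified by fluorescent RT-PCR and capillary electrophoresis, with DMSO as negative control and baseline.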

[18] = target: human Retinoic Acid Receptor beta (RARb), RARB (gene 5915) (UniProt P10826); assay: ATG_RARb_TRANS: Attagene TRANS-FACTORIAL HepG2 Assay for human Retinoic Acid Receptor beta (AID 2283004)
Outline: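 HepG2 cells transiently transfected with multiplexed GAL4-UAS reporter units expressing chimeric NR–Gal4 fusions; 24 h compound exposure. Reporter mRNA quantified by RT-PCR, 6-FAM labelling, HpaI digestion and capillary electrophoresis; gain-of-signal fitted against DMSO baseline.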

[19] = target: Retinoic acid receptor alpha (Homo sapiens) (UniProt P10276); assay: ATG_RARa_TRANS: Attagene TRANS-FACTORIAL HepG2 Assay for human Retinoic Acid Receptor alpha (RARa) (AID 2283005)
Retinoic acid receptor alpha (Homo sapiens), sequence (P10276 whole entry, looked up, the tested form may be a part): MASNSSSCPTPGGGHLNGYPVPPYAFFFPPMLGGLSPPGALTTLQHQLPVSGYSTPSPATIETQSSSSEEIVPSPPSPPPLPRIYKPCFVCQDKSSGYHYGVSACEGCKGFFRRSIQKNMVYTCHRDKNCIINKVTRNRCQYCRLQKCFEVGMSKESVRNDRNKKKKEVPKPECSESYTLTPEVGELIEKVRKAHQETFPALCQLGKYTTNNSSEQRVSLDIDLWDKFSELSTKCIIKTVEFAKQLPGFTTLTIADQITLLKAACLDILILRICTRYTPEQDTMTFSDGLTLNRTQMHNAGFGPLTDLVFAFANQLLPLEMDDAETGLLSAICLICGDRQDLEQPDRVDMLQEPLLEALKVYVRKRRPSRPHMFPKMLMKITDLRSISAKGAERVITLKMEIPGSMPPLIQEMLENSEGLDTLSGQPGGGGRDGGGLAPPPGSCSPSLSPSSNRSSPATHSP
Outline: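 HepG2 cells transiently transfected with multiple reporter units expressing chimeric RARα-GAL4 fusion, with GAL4-UAS-driven reporters. After 24 h compound exposure, reporter mRNA induction quantified by RT-PCR and capillary electrophoresis with fluorescent labeling; gain-of-signal fitted relative to DMSO control.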

[20] = target: human Thyroid Receptor alpha (THRa1), THRA (gene 7067) (UniProt P10827); assay: ATG_THRa1_TRANS: Attagene TRANS-FACTORIAL HepG2 Assay for human Thyroid Receptor alpha (THRa1) (AID 2283014)
human Thyroid Receptor alpha (THRa1), THRA (gene 7067), sequence (P10827 whole entry, looked up, the tested form may be a part): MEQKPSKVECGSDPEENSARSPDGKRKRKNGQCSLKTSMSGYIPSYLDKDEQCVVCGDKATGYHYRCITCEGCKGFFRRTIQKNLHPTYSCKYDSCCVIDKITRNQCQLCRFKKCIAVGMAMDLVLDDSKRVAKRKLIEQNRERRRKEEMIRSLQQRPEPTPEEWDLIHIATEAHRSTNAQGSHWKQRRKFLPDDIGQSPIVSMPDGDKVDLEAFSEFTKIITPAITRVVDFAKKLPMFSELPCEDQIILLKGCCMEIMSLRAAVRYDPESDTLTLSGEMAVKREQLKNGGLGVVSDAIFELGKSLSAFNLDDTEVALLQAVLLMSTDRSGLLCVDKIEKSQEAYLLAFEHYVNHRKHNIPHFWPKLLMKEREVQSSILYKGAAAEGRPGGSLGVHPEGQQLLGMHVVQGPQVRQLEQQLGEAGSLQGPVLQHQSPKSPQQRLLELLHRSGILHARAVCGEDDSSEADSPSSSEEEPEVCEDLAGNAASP
Outline: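 HepG2 cells transiently transfected with multiplexed GAL4-UAS reporter units for exogenous chimeric THRa1-Gal4; reporter mRNA measured 24 h after dosing by RT-PCR, 6-FAM labelling, HpaI digestion and capillary electrophoresis. Gain-of-signal fitted versus DMSO baseline.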

Measured: AC50

E-selectin (Homo sapiens), sequence (P16581 whole entry, looked up): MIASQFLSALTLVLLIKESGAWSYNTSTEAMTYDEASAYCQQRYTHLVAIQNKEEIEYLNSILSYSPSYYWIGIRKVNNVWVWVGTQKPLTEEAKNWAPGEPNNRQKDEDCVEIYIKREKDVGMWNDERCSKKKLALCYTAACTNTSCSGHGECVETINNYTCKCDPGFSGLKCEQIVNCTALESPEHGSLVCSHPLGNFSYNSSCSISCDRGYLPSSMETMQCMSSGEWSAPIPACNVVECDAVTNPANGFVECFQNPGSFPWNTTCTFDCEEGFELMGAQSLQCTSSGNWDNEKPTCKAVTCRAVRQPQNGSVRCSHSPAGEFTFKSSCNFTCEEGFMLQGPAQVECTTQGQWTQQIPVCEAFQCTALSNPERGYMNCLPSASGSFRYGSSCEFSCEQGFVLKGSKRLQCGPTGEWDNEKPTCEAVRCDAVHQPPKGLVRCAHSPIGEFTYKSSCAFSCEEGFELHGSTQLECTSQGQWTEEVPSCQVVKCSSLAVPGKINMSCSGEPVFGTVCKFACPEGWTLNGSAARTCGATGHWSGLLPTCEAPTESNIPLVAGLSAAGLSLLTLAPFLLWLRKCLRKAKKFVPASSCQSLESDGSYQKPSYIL

OCC(F)(OC(F)(F)C(F)(OC(F)(F)C(F)(F)C(F)(F)F)C(F)(F)F)C(F)(F)F (stereo not drawn)
inactive: [1] | [2] | [5] | [6] | [7]
active: [3] 3.78 µM and 2.59 µM | [4] 3.09 µM and 3.33 µM | [6] 4.24 µM | [7] 3.33 µM | [8] 2.65 µM and 4.85 µM

O=Cc1ccccc1O
inactive: [9] | [10] | [11] | [12] | [13] | [14] | [15] | [16] | [17]

CC(C)Cc1ccccc1
inactive: [9] | [10] | [18] | [19] | [14] | [15] | [16] | [17]

CC1(C)CC(N)CC(C)(CN)C1 (stereo not drawn)
inactive: [9] | [10] | [11] | [12] | [13] | [14] | [15] | [16] | [17]

NC(N)=NC(N)=NCCc1ccccc1
inactive: [9] | [10] | [19] | [11] | [12] | [13] | [15] | [20]

CC(=O)CCc1ccc(O)cc1
inactive: [9] | [10] | [11] | [12] | [14] | [15] | [17] | [20]

CCCCCCCCCCCCOC(C)=O
inactive: [9] | [10] | [19] | [11] | [12] | [13] | [14] | [15] | [17]

CC(=O)Nc1cc(S(=O)(=O)O)cc2cc(S(=O)(=O)O)c(N=Nc3ccccc3)c(O)c12
inactive: [9] | [10] | [11] | [12] | [13] | [14] | [15] | [16] | [17] | [20]

NS(=O)(=O)c1cc(C(=O)O)c(NCc2ccco2)cc1Cl
inactive: [9] | [10] | [12] | [14] | [15] | [20]
active: [11] 42.7 µM

O=S(=O)(O)C(F)(F)C(F)(F)OC(F)(F)C(F)(F)F
inactive: [1] | [2] | [3] | [4] | [5] | [6] | [7] | [8]

COC(=O)C(C)Oc1ccc(Oc2ncc(C(F)(F)F)cc2Cl)cc1 (stereo not drawn)
active: [11] 48.9 µM | [12] 40.6 µM
inactive: [9] | [10] | [14] | [16] | [17] | [20]

CCCCCCOc1ccc(O)cc1
inactive: [9] | [10] | [13] | [17]
active: [11] 27.6 µM | [12] 15 µM

CCCCCCCCCCCCCC(=O)OCC
inactive: [9] | [10] | [18] | [19] | [13] | [15] | [20]

CCOC(=O)CCCCCCCCC(=O)OCC
inactive: [1] | [2] | [3] | [11] | [14] | [17] | [4] | [5] | [6] | [7] | [8]
